Data reported in PubChem BioAssay AID2221 (Broad Institute, 2009).
Where “and” joins values, the source holds several entries; their conditions need not be identical. Equal values may be shown once. Hit rate of the full screen: of about 290,000 compounds, about 2,200 (0.76%) were called active. Rule as the data show it: active = inhibition above about 30%; inconclusive = no clear call, values can overlap the other calls; inactive = below that. Only a selection was taken, and actives are over-represented in it overall.

Target: Protein RecA (Mycobacterium tuberculosis (strain ATCC 25618 / H37Rv)) (UniProt P9WHJ3)
Sequence (P9WHJ3 whole entry, looked up): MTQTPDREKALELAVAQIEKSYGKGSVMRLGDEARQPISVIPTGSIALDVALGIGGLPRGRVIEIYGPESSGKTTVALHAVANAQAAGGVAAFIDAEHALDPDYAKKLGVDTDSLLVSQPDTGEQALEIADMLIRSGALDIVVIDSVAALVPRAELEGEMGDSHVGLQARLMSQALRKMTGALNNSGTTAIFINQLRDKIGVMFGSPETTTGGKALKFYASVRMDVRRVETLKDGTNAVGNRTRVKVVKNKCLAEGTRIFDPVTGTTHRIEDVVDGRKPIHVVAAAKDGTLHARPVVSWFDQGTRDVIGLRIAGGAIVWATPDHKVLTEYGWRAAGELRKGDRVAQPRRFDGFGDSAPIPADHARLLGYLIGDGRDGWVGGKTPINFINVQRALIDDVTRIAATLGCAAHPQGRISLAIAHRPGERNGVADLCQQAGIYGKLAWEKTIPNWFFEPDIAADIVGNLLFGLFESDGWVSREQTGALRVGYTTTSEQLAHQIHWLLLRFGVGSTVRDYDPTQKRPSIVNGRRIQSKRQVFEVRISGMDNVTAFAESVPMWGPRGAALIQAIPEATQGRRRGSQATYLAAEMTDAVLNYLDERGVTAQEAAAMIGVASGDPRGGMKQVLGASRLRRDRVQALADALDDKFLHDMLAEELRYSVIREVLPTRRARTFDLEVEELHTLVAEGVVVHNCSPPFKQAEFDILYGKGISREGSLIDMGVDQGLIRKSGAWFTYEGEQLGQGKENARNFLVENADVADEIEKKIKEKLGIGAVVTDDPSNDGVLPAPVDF
Assay: Mtb RecA intein splicing inhibitors, primary screen, biochemical, fluorescence, HTS (AID 2221);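 also: 0% = vehicle wells and 100% = reference inhibitor control wells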
Settings: cell-free RecA intein splicing, active compounds read high, concentration not given here

Structure (SMILES) | inhibition
C=CCOc1c(Br)cc(/C=N\n2nnnc2N)cc1OC | 1.44% (inactive)
O=S(=O)(c1ccc(-c2ccno2)s1)N1CCCCC1 | 0.0995% (inactive)
COc1ccc2c(c1O)-c1cccc3c1[C@@H](C2)N(C)CC3 | -6.28% (inactive)
COCC(C)OC(=O)c1c(N)n(CCCN2CCOCC2)c2nc3ccccc3nc12 (stereo not given) | -97.2% (inactive)
O=C(N/N=C/c1ccc2c(c1)OCO2)C(=O)N1CCCC1 | -2.18% (inactive)
Cc1ccc(S(=O)(=O)CC(=O)Nc2nnc(C)s2)cc1 | -0.704% (inactive)
COc1ccc(NC(=O)c2cc(-c3ccc(C)cc3)on2)cc1 | -0.468% (inactive)
CN(C(=O)CSc1nnc(N)s1)c1c(N)n(Cc2ccccc2)c(=O)[nH]c1=O | -0.327% (inactive)
COC(=O)c1sc(SC)c(S(=O)(=O)C(C)C)c1N/N=C(\C#N)S(=O)(=O)c1ccccn1 | 3.07% (inactive)
O=C(c1[nH]ncc1-c1ccc(Cl)cc1)C1CO1 (stereo not given) | 33% (active)
CC(C(=O)c1ccc(-c2ccccc2)cc1)[n+]1cccc(Br)c1 (stereo not given) | 0.227% (inactive)
O=C(Nc1ccc(Cl)c(Cl)c1)c1ccccc1NC(=O)C1CC=CCC1C(=O)O (stereo not given) | 0.473% (inactive)
O=C(CN1CCN(S(=O)(=O)c2ccc(Br)cc2)CC1)Nc1ccccc1C(=O)c1ccccc1 | -0.838% (inactive)
COc1ccc(N=C(C)c2sc3ccccc3c2O)cc1 | 0.51% (inactive)
COc1ccc(C(=O)c2c(C)oc3cc([N+](=O)[O-])c(O)c([N+](=O)[O-])c23)cc1 | 8.62% (inactive)
O=S(=O)(Nc1ccc(O)c2ccccc12)c1ccc(OC(F)(F)F)cc1 | 95.2% (active)
CCN(CC)CCNC(=O)c1sc2ncn(CC(=O)Nc3ccc(C)c(Cl)c3)c(=O)c2c1C | -0.641% (inactive)
O=C1CC(c2ccccc2)=NN1c1ccc([N+](=O)[O-])cc1 | 54.9% (active)
COC(=O)[C@H]1[C@H]2C[C@H]3c4[nH]c5ccccc5c4CCN3C[C@@H]2CC[C@@H]1O | 0.605% (inactive) and -6.9% (inactive)
Cc1ccc(C)c(NC(CC(=O)c2ccccc2)C(=O)OCC(=O)c2cccs2)c1 (stereo not given) | -3.12% (inactive)
COc1ccc(C(=O)NC(=S)NNC(=O)CCc2ccccc2)cc1 | 34.5% (active)
Cc1cc(NC(=O)CCC2COc3ccccc3O2)no1 (stereo not given) | 2.09% (inactive)
Cc1nn(C)c(C)c1NS(=O)(=O)c1ccc(OC(F)(F)F)cc1 | 0.692% (inactive)

Structure (SMILES) | inhibition
O=C(Nc1ccccc1Cl)/C(Cl)=C(\Cl)S(=O)c1ccccc1 (stereo not given) | 97% (active)
O=C(c1ccc(Cl)cc1)n1cnc2ccccc21 | 48.8% (active)
COCCN1CCN(C(=O)c2cc(COc3ccc(F)cc3Cl)on2)CC1 | -1.15% (inactive)
O=C(NC1CCc2ccccc21)C12CN(Cc3ccccc3)CC1C(c1cccc([N+](=O)[O-])c1)=NO2 (stereo not given) | 8.13% (inactive)
CCCn1nc(C(=O)NNC(=O)CSCC(=O)Nc2cc(C)on2)c2ccccc2c1=O | 1.67% (inactive)
CC(C)(C)C1CCC(C(=O)NCC(c2cccs2)N2CCOCC2)CC1 (stereo not given) | 4.62% (inactive)
CC1=NNC(=O)C1CCC(=O)N/N=C\c1cccc(Cl)c1 (stereo not given) | -2.34% (inactive)
CCOC(=O)N1CCC(NC(=O)COc2cc(=O)n(C)c3ccccc23)CC1 | -3.15% (inactive)
COc1ccccc1/C=C/C(=O)NC(=S)N1CCOCC1 | 1.89% (inactive)
C=CCN(C(=O)Nc1ccc2oc(C)nc2c1)c1ccccc1 | 1.61% (inactive)
O=C(CSc1nc2[nH]ncc2c(=O)[nH]1)Nc1ccc(F)cc1 | -1.71% (inactive)
O=C(NCCCn1ccnc1)c1cc2c(s1)CCCC2 | 1.03% (inactive)
COC(=O)C1=C(Nc2ccc(C)cc2)C=C(C)C(C(=O)OC)C1c1ccc(F)cc1 (stereo not given) | -4.47% (inactive)
COc1ccc(N2CCN(C(=O)C3CCN(S(=O)(=O)c4ccc(C)cc4)CC3)CC2)cc1 | -2.81% (inactive)
CCOc1ccc(C(c2c(C)[nH][nH]c2=O)c2c(C)[nH][nH]c2=O)cc1OCC | 98.1% (active)
O=C(CN1CCN(C(=S)NC2CCCC2)CC1)Nc1ccc(Oc2ccccc2)cc1 | 5.42% (inactive)
O=C(C1CCCN(S(=O)(=O)c2ccc([N+](=O)[O-])cc2)C1)N1CCCCC1 (stereo not given) | -2.27% (inactive)
CCc1c(-c2ccccc2)nc(N)c(C#N)c1-c1cccs1 | 4.71% (inactive)
COc1ccc(C(CCN(Cc2ccc(OC)c(OC)c2)C(=O)CCl)c2ccccc2)cc1 (stereo not given) | 77.7% (active)
Cc1c(-c2nn(C)c(=O)c3ccccc23)oc2ccc(F)cc2c1=O | 88.2% (active)
Cc1cc(/C=C2/SC(=O)N(CC(=O)OC(C)C)C2=O)c(C)n1C | -2.4% (inactive)
Nc1[nH]c(=S)nc2nc(-c3ccccc3)c(-c3ccccc3)nc12 | -3.24% (inactive)
Cc1cc(C)c2c3c(sc2n1)C(c1ccccc1)C(C#N)=C(N)O3 (stereo not given) | -1.99% (inactive)

Structure (SMILES) | inhibition
COc1ccc2c(c1)C(=C(C#N)C#N)C(=O)N2CCc1ccccc1 | 61.5% (active)
COc1cccc(N2C(=O)CN(Cc3ccccc3)C2=S)c1 | 0.665% (inactive)
COc1ccc(NC(=O)C(NC(C)=O)C(=O)NCc2ccccc2Cl)cc1 (stereo not given) | -12.2% (inactive)
COc1cccc(Nc2nc(N)c([N+](=O)[O-])c(NCc3ccco3)n2)c1 | 9.57% (inactive)
Cc1ccc(/C=C2\SC(=S)N(CCC(=O)Nc3ccc(O)cc3)C2=O)cc1 | 3.35% (inactive)
O=C(CCl)N(Cc1cccc([N+](=O)[O-])c1)c1cccc(Cl)c1 | 88.1% (active)
Cc1cc(C)nc(SCc2nnc(SCC(=O)OC3CCCCC3)o2)n1 | 0.246% (inactive)
COc1cccc(CCNC(=O)c2cccc(NC(=O)C3=C(C)OCCS3)c2)c1 | -0.654% (inactive)
CC1=NNC(=O)C1CCC(=O)N/N=C\c1ccc(Cl)c(Cl)c1 (stereo not given) | 0.906% (inactive)
O=C1COc2ccc(S(=O)(=O)Nc3ccc(OC(F)(F)F)cc3)cc2N1 | -0.276% (inactive)
CCN(C(=O)CSc1nnnn1-c1ccccc1OC)C1CCS(=O)(=O)C1 (stereo not given) | -4.51% (inactive)
CCC(c1nnnn1Cc1ccco1)N(Cc1cc2cc(OC)ccc2[nH]c1=O)C1CCCCC1 (stereo not given) | 30.6% (active)
C=CCN1C(=NC(=O)COc2ccccc2)SC2CS(=O)(=O)CC21 (stereo not given) | -0.786% (inactive)
C=CCn1c(SCC(=O)NCC2CCCO2)nc2sc(C)c(C)c2c1=O (stereo not given) | 0.158% (inactive)
Cc1ccsc1/C=N/Nc1ccc(Cl)nn1 | 0.218% (inactive)
Cc1nn(-c2ccccc2)c(C)c1NC(=O)COC(=O)c1cc(Cl)ccc1O | 0.496% (inactive)
Cc1nn(Cc2ccccc2)c(C)c1NS(=O)(=O)c1ccccc1 | 1.17% (inactive)
CCOC(=O)N1CCC(NC(=O)CCc2ccccc2)CC1 | -0.782% (inactive)
CC(C)(C)OC(=O)NC(Cc1ccccc1)C(=O)NC(CSC1CCCCO1)C(=O)NN (stereo not given) | -1.13% (inactive)
CCCCC(O)(CCCC)C(=O)NN(C(=O)CCl)c1ccccc1 | 42.8% (active)
COc1cccc(NC(=O)CN(C)C(=O)c2ccccc2CCc2ccccc2)c1 | 5.79% (inactive)
Cc1ccc(SCc2cc(=O)[nH]c(N3CCCCC3)n2)cc1 | 1.86% (inactive)
Cc1ccc(-c2noc(C3CCCN(C(=O)c4cccc(Cl)c4)C3)n2)o1 (stereo not given) | 1.61% (inactive)

Structure (SMILES) | inhibition
COc1ccc(C2CC(c3cccs3)Nc3nnnn32)cc1 (stereo not given) | 2.29% (inactive)
Cc1c(Cl)cccc1NC(=O)CCC(=O)N/N=C/c1ccco1 | -1.26% (inactive)
O=C(CCCN1C(=O)/C(=C/c2ccccc2)SC1=S)Nc1ccc(O)cc1 | 45.1% (active)
CCc1ccccc1N(CC(=O)NCC1CCCO1)C(=O)CCC(=O)Nc1nccs1 (stereo not given) | -1.77% (inactive)
O=C1/C(=C/c2ccc3c(c2)OCO3)CCC/C1=C\c1ccc2c(c1)OCO2 | 30.4% (active)
CCN(CCNC(=O)C1=C(C)C(=O)OC12CCC(C)CC2)c1ccccc1 (stereo not given) | -9.04% (inactive)
CCOC(=O)Nc1sc(C(=O)N(C)C)c(C)c1C(=O)OCC | 1.54% (inactive)
CC(=O)O[C@]1(C(C)=O)CC[C@H]2[C@@H]3C=C(C)C4=CC(=O)CC[C@]4(C)[C@H]3CC[C@@]21C | 11% (inactive)
COc1cccc(/C=N/Nc2cc(C)nc(-c3ccccc3O)n2)c1O | 38.8% (active)
O=C(Nc1ccccc1)c1nnsc1S(=O)(=O)c1ccc(Cl)cc1 | 70% (active)
O=C(CCS(=O)(=O)c1ccccc1Cl)Nc1ccc(S(=O)(=O)Nc2ncccn2)cc1 | -0.502% (inactive)
CC(=O)c1c(C)c[nH]c1C | 0.735% (inactive)
O=C(Oc1cccc(O)c1)C1CCCCC1 | -20.9% (inactive)
O=c1[nH]n2c(-c3ccccc3)nc(O)c2c2ccccc12 | -1.37% (inactive)
Oc1ccc(N=Cc2sc3ccccc3c2Cl)cc1 | 34.2% (active)
O=C(Nc1ccccc1Cl)Nc1cccc2cccnc12 | 6.8% (inactive)
CCN1C(=O)[C@@H]2[C@@H](c3ccc(-c4ccccc4)cc3)N3CCCC[C@@]3(C(=O)OC)[C@@H]2C1=O | 2.14% (inactive)
COc1cc(OC)c(S(=O)(=O)Nc2ccccc2C(=O)O)cc1S(=O)(=O)Nc1ccccc1C(=O)O | -1.6% (inactive)
CCOC(=O)C(C)n1cnc2c(nnn2-c2ccc(F)cc2)c1=O (stereo not given) | -0.542% (inactive)
S=C(Nc1ccc(Cl)cc1Cl)N1CCCC1 | -0.599% (inactive)
COc1ccc(OC)c(/C(C)=N\NC(=O)c2cc3cc(Cl)ccc3n2C)c1 | 9.04% (inactive)
